Our source for the inhibition values is PubChem BioAssay AID624352 (Sanford-Burnham Center for Chemical Genomics, 2012).

Out of some 360,000 compounds screened, about 2,600 (0.72%) were called active.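 Rule for the calls: active = inhibition of the luminescence signal of 40% or more relative to plate controls, in a single-dose primary screen at 18.75 µM; inactive = the rest.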 The sample as a whole holds a higher share of actives than the screen did.

The assay in a line: blockers of HIF-2a driven luciferase – luminescence, 786-0 RCC cells, primary screen (AID 624352). Conditions: 786-0 RCC cells HIF-2a reporter, overnight, at 18.8 µM, stronger effect = higher value.
For orientation: inhibition means the change of the read-out against control, counted positive when it falls. Turning to `CC(C)Cn1c(N)c(C(=O)COC(=O)C2CCCN2C(=O)c2cccs2)c(=O)n(C)c1=O` (centres undefined), the inhibition was 4.33% (inactive).

As to `O=[N+]([O-])/C=C/c1ccc2c(ccn2Cc2ccccc2)c1`, the inhibition is 92.5% (active).

For the compound `CC1(C)C2CCC13CS(=O)(=O)NC3C2` (centres undefined), the inhibition is 14.9% (inactive).

For the compound `N#Cc1ccc(OCC(=O)Nc2nc(-c3ccccn3)cs2)cc1`, the inhibition was 21.4% (inactive).

As to `COC(=O)Cc1[nH]n(-c2nc3ccccc3s2)c(=O)c1C(C)=Nc1ccc(OC)cc1`, the inhibition was 80.1% (active).

`O=C(NC(=S)Nc1ccc(Cl)cc1Cl)C1CC1`: the inhibition is -294% (inactive).

Regarding `Cc1ccnc(NC(=O)CCNS(=O)(=O)c2ccc(C)c(C)c2)c1`, the inhibition was -176% (inactive).

Take `O=C(COC(=O)c1cccc(Cl)c1)NC1CCCCCCC1`: the inhibition was 6.27% (inactive).

For `COC(=O)c1cc(C(=O)NC(C)C2CC3CCC2C3)cc([N+](=O)[O-])c1` (centres undefined), the inhibition is 18.1% (inactive).

As for `CC(NCC(=O)Nc1ccccc1C(=O)NC1CC1)c1ccccc1Cl` (centres undefined), the inhibition is 3.17% (inactive).

Regarding `CCCn1c(C)cc(C(=O)COC(=O)c2c(C)nn(-c3ccccc3)c2C)c1C`, the inhibition is -28.6% (inactive).

Consider `Cc1ccsc1C(=O)OCC(=O)c1cc(C)n(CC2CCCO2)c1C` (centres undefined), for which the inhibition is 64.7% (active).

Consider `COc1ccc(CNC(=O)COC(=O)c2sccc2C)cc1OC`, for which the inhibition is -10.1% (inactive).

Consider `CCCCN(C(=O)CCNC(=O)NC12CC3CC(CC(C3)C1)C2)c1c(N)n(CCCC)c(=O)[nH]c1=O`, for which the inhibition is 4.48% (inactive).

For the compound `Oc1c(CN2CCOCC2)ccc(CN2CCOCC2)c1O`, the inhibition was 9.75% (inactive).

As for `O=C1C(Cl)=C(Oc2ccccc2)C(=O)c2ccccc21`, the inhibition was 88.1% (active).

For `COc1ccc(C(CNC(=O)c2ccc(S(=O)(=O)Nc3ccccc3F)cc2)N(C)C)cc1` (centres undefined), the inhibition is 4.08% (inactive).

As for `Nc1nc(Br)c2ccccc2c1-c1ccc(F)cc1`, the inhibition is 5.57% (inactive).

Take `Cn1c(=NC(=O)c2ccc3c(c2)OCCO3)sc2cc(S(C)(=O)=O)ccc21`: the inhibition was -28.1% (inactive).

Consider `O=C(c1ccccc1)C(O)(CN1CCCCC1)c1ccccc1` (centres undefined), for which the inhibition was 13.3% (inactive).

On to `O=C(O)c1ccc(N=NN2CCOCC2)cc1`, for which the inhibition was 10.1% (inactive).

Take `O=C(O)c1cccc(N=NN2CCCCCC2)c1`: the inhibition was 42.7% (active).

In the case of `COc1ccc(CNc2c(CO)cnc3c2cnn3C)cc1`, the inhibition is 17.6% (inactive).

Regarding `CCN(CC)S(=O)(=O)c1ccc(NC(=O)c2cccnc2Cl)c(NC(=O)c2cccnc2Cl)c1`, the inhibition was 86.1% (active).

Regarding `CCN(CC)S(=O)(=O)c1ccc(NC(=O)c2cnc(C)cn2)cc1`, the inhibition is 11% (inactive).

As for `Cc1ccc(CNC(=O)c2cccnc2Cl)cc1`, the inhibition is 2.18% (inactive).

On to `COc1ccc(OC)c(NC(=O)C2CCCN2S(=O)(=O)c2cccc3nsnc23)c1` (centres undefined), for which the inhibition was 16.7% (inactive).

In the case of `CC1CCCCN1S(=O)(=O)CCNC(=O)c1ccccc1` (centres undefined), the inhibition is 2.54% (inactive).

For `CC(=O)Nc1ccc(NC(=O)[C@@H](NC(=O)c2cccc(C)c2)C(C)C)cc1`, the inhibition was 4.88% (inactive).

In the case of `COCCn1c(SCC(=O)Nc2ccccc2F)nc2c(c1=O)SCC2`, the inhibition is 1.2% (inactive).

Regarding `O=C1CCC(=O)N(c2ccccc2)N1`, the inhibition is 9.24% (inactive).

Turning to `O=C1Nc2cc(C(=O)N3CCC(N4CCCCC4)CC3)ccc2S/C1=C\c1ccccc1`, the inhibition was -25.5% (inactive).

For `O=C1COc2ccc(C(=O)CSc3ccc(Br)cc3)cc2N1`, the inhibition was -19.3% (inactive).

For `Cc1cc(C(=O)COC(=O)CNC(=O)c2ccc(F)cc2)c(C)n1Cc1ccco1`, the inhibition was -47.3% (inactive).

For `O=C(NCCc1cccc(F)c1)C1CC(O)CN1C(=O)Nc1ccccc1` (centres undefined), the inhibition was 17.9% (inactive).

In the case of `O=C(OC1CCOC1=O)c1cccc(S(=O)(=O)Nc2ccc(F)cc2)c1` (centres undefined), the inhibition is 14.8% (inactive).

Take `COc1ccc(CN2CCn3ncc(C(=O)Nc4ccc(Cl)cc4Cl)c3C2=O)cc1`: the inhibition is 13.3% (inactive).

Regarding `NC(N)=Nc1nc(-c2ccccc2)c2cc(Cl)ccc2n1`, the inhibition was 41.9% (active).

Take `CC(=O)Nc1cc(-c2ccccc2N(C)C)cn2c(-c3ccc(F)c(Cl)c3)cnc12`: the inhibition was -0.208% (inactive).

On to `CN(C)C(=O)c1ccc(NC(=O)c2ccccc2-c2ccccc2)cc1`, for which the inhibition is 19.3% (inactive).

Turning to `CC(=O)OCc1cc(=O)n(C)c(=O)n1C`, the inhibition is -10.8% (inactive).

On to `O=C(NCc1cccnc1)C12CC3CC(CC(C3)C1)C2`, for which the inhibition is 21.4% (inactive).

For the compound `O=C(CC12CC3CC(CC(C3)C1)C2)Nc1ccc2c(c1)COC2=O`, the inhibition is -0.0166% (inactive).

`O=C(COc1cccc(F)c1)Oc1ccc(C(=O)c2ccccc2)cc1`: the inhibition is -3.52% (inactive).

Regarding `Cc1c(C)c2cc3c4c(oc3c(C)c2oc1=O)CCCC4`, the inhibition was -31.5% (inactive).

For the compound `O=C(CN1CCN(Cc2ccccc2)CC1)Nc1ccc(F)c(F)c1`, the inhibition was -1.13% (inactive).

In the case of `O=C(Cc1cccc2ccccc12)NNC(=O)Nc1ccc(Cl)cc1`, the inhibition is -196% (inactive).

Take `O=C(/C=C/Sc1ncn[nH]1)c1ccc(Cl)cc1`: the inhibition is 88.1% (active).

Consider `OCCN1CCN(C(=S)c2ccc(-c3ccccc3)cc2)CC1`, for which the inhibition is 88.1% (active).

As to `O=C(O)c1ccccc1OCc1ccccc1Cl`, the inhibition is 10% (inactive).

Regarding `COc1ccc(-c2nc(-c3ccccc3)no2)c(OC)c1`, the inhibition was 58.9% (active).

On to `C/C(Cc1ccccc1)=N\NC(=O)CNC(=O)c1cccc(Br)c1`, for which the inhibition was 14% (inactive).

As to `COc1ccc(/C=N/N=C/c2c[nH]c(=O)c(C#N)c2Nc2ccccc2)cc1`, the inhibition was 22.7% (inactive).

With `CC(C)=CCN1CCN(CCCc2ccccc2)CC1CCO` (centres undefined), the inhibition was 16.8% (inactive).

For `CCN1CCC(O)(/C=C/c2ccc(C)cc2)C(C(=O)/C=C/c2ccc(C)cc2)C1` (centres undefined), the inhibition was 66.8% (active).

Turning to `CC(C)C[C@@H](N)c1nnc(SCC(=O)c2ccc(Cl)cc2)o1`, the inhibition was 56.9% (active).

Consider `Cc1ccc(NC(=S)NC(NC(=O)Cc2cccc3ccccc23)C(Cl)(Cl)Cl)cc1` (centres undefined), for which the inhibition was 54.6% (active).

For `CCCNC(=O)C1(C)CCCN(Cc2c(C)nn(-c3ccccc3)c2C)C1` (centres undefined), the inhibition was 6.85% (inactive).

Regarding `c1ccc(-c2ccnc3nc(-n4cccc4)nn23)cc1`, the inhibition was -8.27% (inactive).

Consider `COc1cccc(CNC(=O)C2CCCN(c3ncnc4c3nc3n4CCCCC3)C2)c1` (centres undefined), for which the inhibition is 0.819% (inactive).

Take `CCN(CC(=O)NC(C)C)C(=O)CCNC(=O)c1ccc(Cl)cc1`: the inhibition was 14.3% (inactive).

In the case of `CCCCOC(=O)CNc1nnc(SCC(=O)OCC)[nH]c1=O`, the inhibition was 16.2% (inactive).

Take `NS(=O)(=O)c1cccc(NC(=O)COC(=O)c2cc([N+](=O)[O-])ccc2N2CCCC2)c1`: the inhibition is 25.4% (inactive).

As for `NC1=CC(=O)C(=O)c2cccnc21`, the inhibition is 54.7% (active).

With `CCOc1cc(C(=O)O)ccc1OCCOc1ccccc1`, the inhibition was 15.8% (inactive).

As for `CCC(=O)N(Cc1cc2ccccc2[nH]c1=O)c1ccc(OC)cc1`, the inhibition was 20.9% (inactive).

Take `Cc1cc(NC(=O)COc2ccccc2C#N)no1`: the inhibition was -198% (inactive).

For `O=C(CN1C(=O)NC2(CCOc3ccccc32)C1=O)NCc1ccc(F)cc1` (centres undefined), the inhibition is 7.05% (inactive).

Take `CCOC(=O)CNc1nc(Cl)nc(Nc2ccc(OC)cc2OC)n1`: the inhibition is 12.9% (inactive).

As to `OCCCNC(c1ccccc1)c1ccc(O)cc1` (centres undefined), the inhibition was 1.29% (inactive).

For `CC1CCc2sc3nc(N4CCN(CCO)CC4)n4ncnc4c3c2C1` (centres undefined), the inhibition was -149% (inactive).

In the case of `O=S(=O)([N-]c1nc2ccccc2nc1-[n+]1ccc(Cc2ccccc2)cc1)c1ccc(Br)s1`, the inhibition is 52.2% (active).

Turning to `CC1=NC2(CCCc3c2no[n+]3[O-])N(O)C1(C)C` (centres undefined), the inhibition is -5.63% (inactive).

On to `CN(c1ccc(OCC(=O)NC2=NCCS2)cc1)S(=O)(=O)c1ccc(F)cc1`, for which the inhibition was 1.28% (inactive).

For the compound `CC(NC(=O)CC1SC(N)=NC1=O)c1ccccc1` (centres undefined), the inhibition is 6.27% (inactive).

As for `N#C/C(=C(\O)CCl)c1nnc2n1CCCCC2`, the inhibition is -5.99% (inactive).

For the compound `c1c2c(cc3sc(N4CCCCC4)nc13)OCCO2`, the inhibition was 70.3% (active).

As to `C=CCOc1ccc(C(=O)Nc2ccccc2C(=O)N2CCCC2)cc1`, the inhibition was -0.109% (inactive).

Take `COc1cc(C(=O)OCC(=O)NC(C)CCc2ccccc2)cc(OC)c1OC` (centres undefined): the inhibition is 26.2% (inactive).

With `CCN(CC)CCOc1ccc2c(c1)C(=NNC(=O)c1ccccn1)c1cc(OCCN(CC)CC)ccc1-2`, the inhibition was 13.8% (inactive).

Turning to `CN(C)C(=O)c1cccc(-c2cnc3c(NC=O)cc(-c4ccc(F)cc4)cn23)c1`, the inhibition is 9.01% (inactive).

Take `Cc1ccc(S(=O)(=O)N(C)C)cc1NC(=O)COC(=O)C1COc2ccccc2O1` (centres undefined): the inhibition is 3.99% (inactive).

For `CC1CCCCC1NC(=O)/C(C#N)=C/C=C/c1ccccc1[N+](=O)[O-]` (centres undefined), the inhibition was 79.7% (active).

With `NC(N)=Nc1nc2ccc(Br)cc2c(=O)[nH]1`, the inhibition was -20.2% (inactive).

For `COc1ccccc1CN1CC(C(=O)NCCc2cn[nH]c2)CCC1=O` (centres undefined), the inhibition was 11.7% (inactive).

For `COCC(C)n1c(C)cc(C(=O)COc2ccc(C)nc2[N+](=O)[O-])c1C` (centres undefined), the inhibition was 50.6% (active).

As for `CC1CCc2c(c3ccccc3[nH]c2=O)O1` (centres undefined), the inhibition is 6.77% (inactive).

For the compound `CCN(CC)CCCC(C)n1c2nc(=O)[nH]c(=O)c-2nc2cc(Cl)ccc21` (centres undefined), the inhibition is 70.8% (active).

On to `COc1ccnc(Oc2ccccc2)n1`, for which the inhibition is -5.97% (inactive).

For the compound `COC(=O)CCNc1ccc2c(c1)OCCO2`, the inhibition is 42% (active).

For `COCCNC(=S)Nc1cc(S(=O)(=O)N2CCOCC2)ccc1N1CCCCC1`, the inhibition was 11.9% (inactive).

In the case of `CCCN1C2CCCC1CC(NC(=O)NC13CC4CC(CC(C4)C1)C3)C2` (centres undefined), the inhibition is 19.4% (inactive).

As to `Cc1nc(C(=O)N2CCCC(C(=O)c3ccc(Cl)cc3)C2)cs1` (centres undefined), the inhibition was 3.92% (inactive).

As to `c1ccc(-n2cccc2)c(N2CCCCC2)c1`, the inhibition was 13.2% (inactive).
